Source: PMC11062922 (Nature Chemical Biology, 2023)
Like-named read-outs stand apart in the source and are kept apart here.

What was measured:
Design in all cases: species or system human, MV4-11 + K-562 + COLO205 + SK-N-BE2 + OVCAR-8
CDK16 = conditions: read-out: apparent Kd, n = 1
CDK17 = conditions: read-out: apparent Kd, n = 1
CLK1 = conditions: read-out: apparent Kd, n = 1
CLK4 = conditions: read-out: apparent Kd, n = 1
DYRK1A = conditions: read-out: apparent Kd; compound concentrations: 100 nM and 1000 nM (sheet 'Samples'), CATDS: 6.0885213450921502E-2; n = 1
GSK3A = conditions: read-out: apparent Kd, n = 1
GSK3B = conditions: read-out: apparent Kd, n = 1
ICK = conditions: read-out: apparent Kd, n = 1
PRKCA = conditions: read-out: apparent Kd, n = 1
PRKCB = conditions: read-out: apparent Kd, n = 1
PRKCD = conditions: read-out: apparent Kd, n = 1
SLK = conditions: read-out: apparent Kd, n = 1
CDC7 = conditions: read-out: apparent Kd; compound concentrations:100 nM and 1000 nM (sheet 'Samples'); n = 1
PIK3CD = conditions: read-out: apparent Kd; compound concentrations:100 nM and 1000 nM (sheet 'Samples'); n = 1
TGFBR1 = conditions: read-out: apparent Kd; compound concentrations:100 nM and 1000 nM (sheet 'Samples'); n = 1
CDKL5 = conditions: read-out: apparent Kd; compound concentrations:100 nM and 1000 nM (sheet 'Samples'); n = 1
CSNK2A1;CSNK2A3 = conditions: read-out: apparent Kd; compound concentrations:100 nM and 1000 nM (sheet 'Samples'); n = 1
CSNK2A2 = conditions: read-out: apparent Kd; compound concentrations:100 nM and 1000 nM (sheet 'Samples'); n = 1
MELK = conditions: read-out: apparent Kd; compound concentrations:100 nM and 1000 nM (sheet 'Samples'); n = 1
MYLK3 = conditions: read-out: apparent Kd; compound concentrations:100 nM and 1000 nM (sheet 'Samples'); n = 1
NUAK1 = conditions: read-out: apparent Kd; compound concentrations:100 nM and 1000 nM (sheet 'Samples'); n = 1
PRKAG1 = conditions: read-out: apparent Kd; compound concentrations:100 nM and 1000 nM (sheet 'Samples'); n = 1
CDK1 = conditions: read-out: apparent Kd; compound concentrations:100 nM and 1000 nM (sheet 'Samples'); n = 1
CDK2 = conditions: read-out: apparent Kd; compound concentrations:100 nM and 1000 nM (sheet 'Samples'); n = 1
CDK4 = conditions: read-out: apparent Kd; compound concentrations:100 nM and 1000 nM (sheet 'Samples'); n = 1
CDK5 = conditions: read-out: apparent Kd; compound concentrations:100 nM and 1000 nM (sheet 'Samples'); n = 1
CDK6 = conditions: read-out: apparent Kd; compound concentrations:100 nM and 1000 nM (sheet 'Samples'); n = 1
CDK7 = conditions: read-out: apparent Kd; compound concentrations:100 nM and 1000 nM (sheet 'Samples'); n = 1
CDK9 = conditions: read-out: apparent Kd; compound concentrations:100 nM and 1000 nM (sheet 'Samples'); n = 1
NNT = conditions: read-out: apparent Kd; compound concentrations:100 nM and 1000 nM (sheet 'Samples'); n = 1
PSMC4 = conditions: read-out: apparent Kd; compound concentrations:100 nM and 1000 nM (sheet 'Samples'); n = 1
CDK12 = conditions: read-out: apparent Kd; compound concentrations: 100 nM and 1000 nM (sheet 'Samples'), CATDS: 0.16242687072241299; n = 1
CDK13 = conditions: read-out: apparent Kd; compound concentrations: 100 nM and 1000 nM (sheet 'Samples'), CATDS: 0.16446533875215399; n = 1
MAPK10 = conditions: read-out: apparent Kd; compound concentrations: 100 nM and 1000 nM (sheet 'Samples'), CATDS: 0.33495043269217101; n = 1
MAPK8 = conditions: read-out: apparent Kd; compound concentrations: 100 nM and 1000 nM (sheet 'Samples'), CATDS: 0.17846593111563799; n = 1
MAPK9 = conditions: read-out: apparent Kd; compound concentrations: 100 nM and 1000 nM (sheet 'Samples'), CATDS: 0.23956411042419101; n = 1
CDC42 = conditions: read-out: apparent Kd; compound concentrations:100 nM and 1000 nM (sheet 'Samples'); n = 1
FLT3 = conditions: read-out: apparent Kd; compound concentrations:100 nM and 1000 nM (sheet 'Samples'); n = 1
LIMK2 = conditions: read-out: apparent Kd; compound concentrations:100 nM and 1000 nM (sheet 'Samples'); n = 1
CSNK1A1 = conditions: read-out: apparent Kd; compound concentrations:100 nM and 1000 nM (sheet 'Samples'); n = 1
CSNK1D = conditions: read-out: apparent Kd; compound concentrations:100 nM and 1000 nM (sheet 'Samples'); n = 1
CSNK1E = conditions: read-out: apparent Kd; compound concentrations:100 nM and 1000 nM (sheet 'Samples'); n = 1
ERBB3 = conditions: read-out: apparent Kd; compound concentrations:100 nM and 1000 nM (sheet 'Samples'); n = 1
MAPK14 = conditions: read-out: apparent Kd; compound concentrations:100 nM and 1000 nM (sheet 'Samples'); n = 1
MAPKAPK2 = conditions: read-out: apparent Kd; compound concentrations:100 nM and 1000 nM (sheet 'Samples'); n = 1
RAB14 = conditions: read-out: apparent Kd; compound concentrations:100 nM and 1000 nM (sheet 'Samples'); n = 1
CLK2 = conditions: read-out: apparent Kd; compound concentrations:100 nM and 1000 nM (sheet 'Samples'); n = 1
NUAK2 = conditions: read-out: apparent Kd; compound concentrations:100 nM and 1000 nM (sheet 'Samples'); n = 1
PRKCI = conditions: read-out: apparent Kd; compound concentrations:100 nM and 1000 nM (sheet 'Samples'); n = 1
PRKCQ = conditions: read-out: apparent Kd; compound concentrations:100 nM and 1000 nM (sheet 'Samples'); n = 1
RPS6KA3 = conditions: read-out: apparent Kd; compound concentrations:100 nM and 1000 nM (sheet 'Samples'); n = 1
RPS6KA6 = conditions: read-out: apparent Kd; compound concentrations:100 nM and 1000 nM (sheet 'Samples'); n = 1
RPS6KB1 = conditions: read-out: apparent Kd; compound concentrations:100 nM and 1000 nM (sheet 'Samples'); n = 1
STK26 = conditions: read-out: apparent Kd; compound concentrations:100 nM and 1000 nM (sheet 'Samples'); n = 1
VDAC3 = conditions: read-out: apparent Kd; compound concentrations:100 nM and 1000 nM (sheet 'Samples'); n = 1
[1] = compound concentrations:100 nM and 1000 nM (sheet 'Samples')

In the case of `Cl.Cn1cc(C2=C(c3cccc(NCC(O)CO)c3)C(=O)NC2=O)c2cc(Cl)ccc21` (stereo not shown) [RO3303724-001], the potency estimated from few doses (CDK16; compound concentrations: 100 nM and 1000 nM (sheet 'Samples'), CATDS: 8.3420011221061796E-2) is reported as 435 nM, the potency estimated from few doses (CDK17; compound concentrations: 100 nM and 1000 nM (sheet 'Samples'), CATDS: 6.9472696820348595E-2) is reported as 789 nM and the potency estimated from few doses (CLK1; compound concentrations: 100 nM and 1000 nM (sheet 'Samples'), CATDS: 0.14144162064954499) is reported as 89.4 nM. For the same molecule, the potency estimated from few doses (CLK4; compound concentrations: 100 nM and 1000 nM (sheet 'Samples'), CATDS: 0.121885472090614) was 140 nM, the potency estimated from few doses (DYRK1A) was 1290 nM and the potency estimated from few doses (GSK3A; compound concentrations: 100 nM and 1000 nM (sheet 'Samples'), CATDS: 0.52335848110550598) was 1.59 nM. It also gave a potency estimated from few doses (GSK3B; compound concentrations: 100 nM and 1000 nM (sheet 'Samples'), CATDS: 0.436012050591219) of 2.26 nM, a potency estimated from few doses (ICK; compound concentrations: 100 nM and 1000 nM (sheet 'Samples'), CATDS: 7.1463639855973302E-2) of 716 nM and a potency estimated from few doses (PRKCA; compound concentrations: 100 nM and 1000 nM (sheet 'Samples'), CATDS: 6.1825082982023397E-2) of 1210 nM. It also gave a potency estimated from few doses (PRKCB; compound concentrations: 100 nM and 1000 nM (sheet 'Samples'), CATDS: 5.6210904808559101E-2) of 1830 nM, a potency estimated from few doses (PRKCD; compound concentrations: 100 nM and 1000 nM (sheet 'Samples'), CATDS: 6.6135854236704303E-2) of 939 nM and a potency estimated from few doses (SLK; compound concentrations: 100 nM and 1000 nM (sheet 'Samples'), CATDS: 5.3656939950023998E-2) of 2310 nM.

Work on `c1ccc(-c2cc(-c3c[nH]nc3-c3ccccn3)ccn2)cc1` [GW576604X] yielded a potency estimated from few doses (CDC7) of 1870 nM, a potency estimated from few doses (PIK3CD) of 128 nM and a potency estimated from few doses (TGFBR1) of 629 nM.

`CN(C)CCCC(=O)Nc1n[nH]c2nnc(-c3ccccc3)cc12.Cl` [SB-627772-A] showed a potency estimated from few doses (CDK16; [1]) of 1840 nM, a potency estimated from few doses (CDKL5) of 4.6 nM and a potency estimated from few doses (GSK3A; [1]) of 6.15 nM. It also gave a potency estimated from few doses (GSK3B; [1]) of 17.1 nM.

`NS(=O)(=O)c1ccc(N/N=C2\C(=O)Nc3ccc(C(=O)NCCc4c[nH]cn4)cc32)cc1` [GW300660X] was tested, and the potency estimated from few doses (CDK16; [1]) was 1010 nM, the potency estimated from few doses (CLK4; [1]) was 1230 nM and the potency estimated from few doses (CSNK2A1;CSNK2A3) was 2310 nM. For the same molecule, the potency estimated from few doses (CSNK2A2) was 1970 nM, the potency estimated from few doses (GSK3A; [1]) was 1220 nM and the potency estimated from few doses (MELK) was 2180 nM. The potency estimated from few doses (MYLK3) was 735 nM, the potency estimated from few doses (NUAK1) was 1450 nM and the potency estimated from few doses (PRKAG1) was 1480 nM.

`COc1cccc(F)c1C(=O)c1cnc(NC2CCN(S(C)(=O)=O)CC2)nc1N` [RO4602005-000] showed a potency estimated from few doses (CDK16; [1]) of 9.38 nM, a potency estimated from few doses (CDK17; [1]) of 73.2 nM and a potency estimated from few doses (CDK1) of 228 nM. It also gave a potency estimated from few doses (CDK2) of 37.7 nM, a potency estimated from few doses (CDK4) of 1450 nM and a potency estimated from few doses (CDK5) of 234 nM. The potency estimated from few doses (CDK6) was 1750 nM, the potency estimated from few doses (CDK7) was 812 nM and the potency estimated from few doses (CDK9) was 206 nM. The potency estimated from few doses (ICK; [1]) was 146 nM, the potency estimated from few doses (NNT) was 1690 nM and the potency estimated from few doses (PSMC4) was 1400 nM. The potency estimated from few doses (SLK; [1]) was 845 nM.

Molecule `CCN1CCC(CC(=O)Nc2n[nH]c3nc(-c4cccs4)c(Br)cc23)CC1.O=C(O)[C@H](O)[C@@H](O)C(=O)O` [SB-739245-AC] has a potency estimated from few doses (CDK16; compound concentrations: 100 nM and 1000 nM (sheet 'Samples'), CATDS: 0.32554244195376097) of 802 nM, a potency estimated from few doses (CDK17; compound concentrations: 100 nM and 1000 nM (sheet 'Samples'), CATDS: 0.31469055739513202) of 861 nM and a potency estimated from few doses (GSK3A; compound concentrations: 100 nM and 1000 nM (sheet 'Samples'), CATDS: 0.36357302595777402) of 647 nM.

`CN(C)C/C=C/C(=O)Nc1ccc(C(=O)N2CCC[C@@H](Nc3ncc(Cl)c(-c4c[nH]c5ccccc45)n3)C2)cc1` [THZ531] showed a potency estimated from few doses (CDK12) of 1800 nM, a potency estimated from few doses (CDK13) of 1740 nM and a potency estimated from few doses (MAPK10) of 434 nM. It also gave a potency estimated from few doses (MAPK8) of 1410 nM and a potency estimated from few doses (MAPK9) of 760 nM.

In the case of `CC(=O)Nc1n[nH]c2ncc(-c3ccccc3)cc12` [SB-548492], the potency estimated from few doses (CDC42) is reported as 1850 nM, the potency estimated from few doses (FLT3) is reported as 1040 nM and the potency estimated from few doses (GSK3A; [1]) is reported as 748 nM. The potency estimated from few doses (LIMK2) was 1150 nM.

Work on `NC(=O)c1ccc(Oc2nccc(-c3c(-c4ccc(F)cc4)ncn3C3CCNCC3)n2)cc1` [SB-242718] yielded a potency estimated from few doses (CDC42) of 922 nM, a potency estimated from few doses (CSNK1A1) of 2320 nM and a potency estimated from few doses (CSNK1D) of 246 nM. It also gave a potency estimated from few doses (CSNK1E) of 642 nM, a potency estimated from few doses (ERBB3) of 1430 nM and a potency estimated from few doses (MAPK14) of 476 nM. For the same molecule, the potency estimated from few doses (MAPKAPK2) was 18.3 nM and the potency estimated from few doses (RAB14) was 1380 nM.

With `Cn1cc(C2=C(c3cn(CCCSC(=N)N)c4ccccc34)C(=O)NC2=O)c2ccccc21` [RO0318220-000] the potency estimated from few doses (CDK16; [1]) was 1720 nM, the potency estimated from few doses (CDK2) was 1070 nM and the potency estimated from few doses (CDK9) was 694 nM. For the same molecule, the potency estimated from few doses (CLK1; [1]) was 785 nM, the potency estimated from few doses (CLK2) was 434 nM and the potency estimated from few doses (CLK4; [1]) was 1430 nM. For the same molecule, the potency estimated from few doses (GSK3A; [1]) was 158 nM, the potency estimated from few doses (GSK3B; [1]) was 183 nM and the potency estimated from few doses (ICK; [1]) was 1720 nM. The potency estimated from few doses (NUAK2) was 1420 nM, the potency estimated from few doses (PRKCA; [1]) was 41.5 nM and the potency estimated from few doses (PRKCB; [1]) was 105 nM. The potency estimated from few doses (PRKCD; [1]) was 58.4 nM, the potency estimated from few doses (PRKCI) was 2280 nM and the potency estimated from few doses (PRKCQ) was 121 nM. For the same molecule, the potency estimated from few doses (RPS6KA3) was 1300 nM, the potency estimated from few doses (RPS6KA6) was 33.8 nM and the potency estimated from few doses (RPS6KB1) was 419 nM. It also gave a potency estimated from few doses (SLK; [1]) of 2100 nM, a potency estimated from few doses (STK26) of 1480 nM and a potency estimated from few doses (VDAC3) of 2310 nM.
